# Experimental data from PubChem BioAssay.
# Where “and” joins values, the source holds several entries; their conditions need not be identical. Equal values may be shown once. Calls of active or inactive are those of the source.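 The calls were made as follows, unless noted: active = thallium flux through the channel raised or lowered by more than 3 SD from vehicle-only wells, actives on both sides; inactive = the rest.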
# Columns and labels:
# [1] = Wnt pathway potentiators raising nuclear beta-catenin – imaging, WNT3A-conditioned medium, mouse C2C12, NPC library, primary screen (AID 1117326; in the data active = nuclear beta-catenin stimulation mostly above about 4.2%, no sharp cut-off; inactive = mostly below about 10%); settings: stronger effect = higher value
# [2] = stimulators of insulin release from INS-1E, primary screen, cell-based, 5 mM glucose, NPC library (AID 1117329;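 active = compound raises insulin release from rat beta cells at 5 mM glucose, no numeric limit stated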); settings: rat INS-1E insulin secretion, at 10 µM, stronger effect = higher value
# [3] = growth inhibition of GSK3B-pretreated HCT116 cells – cell-based, CellTiter-Glo, 0.2 to 20 µM (AID 1117336;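 active = compounds lowering colon cancer cell viability after pretreatment blocking the GSK3B kinase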); settings: HCT116 viability after GSK3B inhibitor, at 20 µM, stronger effect = higher value
# [4] = inhibition of endothelial tube formation, primary screen, imaging, VEGF stimulated, CD31 staining, tube area, NPC library (AID 1117340;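 active = compound that reduces growth-factor-driven endothelial tube area in a mixed cell culture, no cutoff stated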); settings: VEGF-stimulated ADSC/ECFC co-culture, at 10 µM, stronger effect = higher value
# [5] = GLP1 release stimulators, primary, NCI-H716, NPC library (AID 1117341;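 active = compound raises GLP1 secretion from the human gut endocrine cells, with no numeric limit stated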); settings: NCI-H716 cells, at 10 µM, stronger effect = higher value
# [6] = HCT116 colon cancer cell growth inhibition, primary screen, CellTiter-Glo luminescence, NPC library (AID 1117342;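 active = compounds that lower survival of HCT116 colon cancer cells in the luminescence readout, no numeric limit stated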); settings: at 20 µM (top of the series)
# [7] = reduced SW480 viability measured with CellTiter-Glo, NPC library, primary (AID 1117343;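 active = compounds that lower viability of the colon cancer cells in the luminescence readout, with no numeric limit stated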); settings: CellTiter-Glo luminescence; at 20 µM (top of the series)
# [8] = NPC library primary testing for decreased DLD-1 cell viability via CellTiter-Glo (AID 1117346;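 active = compounds that lower survival of DLD-1 colon cancer cells in the luminescence readout, no cutoff given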); settings: DLD-1 viability, CellTiter-Glo luminescence; at 20 µM (top of the series)
# [9] = target: 6-phosphogluconate dehydrogenase, decarboxylating (Homo sapiens) (UniProt P52209); assay: inhibition of human phosphogluconate dehydrogenase – biochemical, recombinant enzyme, NADPH absorbance, primary screen (AID 1159550;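 active = at least 20% inhibition of 6-phosphogluconate dehydrogenase activity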); settings: recombinant 6PGD, NADPH absorbance 341 nm; at 10 µM; stronger effect = higher value
# Chain of 6-phosphogluconate dehydrogenase, decarboxylating (Homo sapiens) (P52209 whole entry, looked up): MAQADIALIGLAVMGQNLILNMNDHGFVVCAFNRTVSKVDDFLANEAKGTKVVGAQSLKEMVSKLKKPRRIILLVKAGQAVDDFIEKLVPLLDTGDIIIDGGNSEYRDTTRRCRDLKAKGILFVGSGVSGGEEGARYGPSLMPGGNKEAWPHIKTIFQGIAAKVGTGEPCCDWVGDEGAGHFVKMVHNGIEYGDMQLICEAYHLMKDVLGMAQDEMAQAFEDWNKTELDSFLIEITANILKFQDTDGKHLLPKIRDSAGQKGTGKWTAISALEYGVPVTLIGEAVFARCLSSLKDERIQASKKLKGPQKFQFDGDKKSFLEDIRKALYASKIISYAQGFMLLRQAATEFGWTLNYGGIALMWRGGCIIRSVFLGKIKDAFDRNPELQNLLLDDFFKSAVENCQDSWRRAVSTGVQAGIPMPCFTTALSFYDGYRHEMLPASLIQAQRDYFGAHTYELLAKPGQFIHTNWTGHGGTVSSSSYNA
# [10] = modulation of C. elegans fzo-1 (AID 1259413; call rule not given here;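 also: fzo-1 mutant C. elegans worms in liquid wells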); settings: C. elegans fzo-1 modulator screen, mean read-out; stronger effect = higher value
# [11] = EMT-state selective cytotoxicity in co-culture – imaging, PC-3E GFP, TEM4-18 mCherry, primary screen (AID 1345086;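 active = compounds killing one labelled cell type while sparing the other, by normalised counts and ratio limits, not self-fluorescent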;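 as to all read-outs here: cells exposed to compound for 72 h before imaging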;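 as to red/green cell ratio (normalised): normalised mesenchymal count divided by normalised epithelial count so high means epithelial killing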); settings: PC-3E GFP / TEM4-18 mCherry co-culture, imaging cell counts, at 1 µM; for red/green cell ratio (normalised): actives lie on both sides, counts scaled to control wells, 1 = unselective
# [12] = viability loss with induced miR-34 in A549 – imaging, A549 dox-inducible miR-34, nuclei and caspase counts, primary screen (AID 1347080;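 active = compounds whose cell count with miR-34 switched on is under 0.7 times the count with it off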); settings: A549 miR-34 inducible, Hoechst nuclei count, 48 h
# [13] = MELAS cybrid and Rieske KO viability enhancers – cell-based, MELAS cybrids, Rieske KO mouse fibroblasts, CellTiter-Glo, primary screen (AID 1508586;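 active = mean z-score across replicates of 1.96 or higher in either the MELAS or the Rieske mutant cell line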;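 also: z relative to plate mean and SD of compound and empty wells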); settings: low glucose
# [14] = target: NAD(+) hydrolase SARM1 (Homo sapiens) (UniProt Q6SZW1); assay: blocking NAD cleavage by SARM1 SAM-TIR – cell lysate, NAD-Glo luminescence (AID 1508614;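 active = compound whose remaining NAD level is above about 45 nM, limit read from the data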;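 also: higher remaining NAD means stronger inhibition of SARM1 NADase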); settings: SAM-TIR HEK293T lysate NADase, at 1 µM, stronger effect = higher value
# Chain of NAD(+) hydrolase SARM1 (Homo sapiens) (Q6SZW1 whole entry, looked up, the tested form may be a part): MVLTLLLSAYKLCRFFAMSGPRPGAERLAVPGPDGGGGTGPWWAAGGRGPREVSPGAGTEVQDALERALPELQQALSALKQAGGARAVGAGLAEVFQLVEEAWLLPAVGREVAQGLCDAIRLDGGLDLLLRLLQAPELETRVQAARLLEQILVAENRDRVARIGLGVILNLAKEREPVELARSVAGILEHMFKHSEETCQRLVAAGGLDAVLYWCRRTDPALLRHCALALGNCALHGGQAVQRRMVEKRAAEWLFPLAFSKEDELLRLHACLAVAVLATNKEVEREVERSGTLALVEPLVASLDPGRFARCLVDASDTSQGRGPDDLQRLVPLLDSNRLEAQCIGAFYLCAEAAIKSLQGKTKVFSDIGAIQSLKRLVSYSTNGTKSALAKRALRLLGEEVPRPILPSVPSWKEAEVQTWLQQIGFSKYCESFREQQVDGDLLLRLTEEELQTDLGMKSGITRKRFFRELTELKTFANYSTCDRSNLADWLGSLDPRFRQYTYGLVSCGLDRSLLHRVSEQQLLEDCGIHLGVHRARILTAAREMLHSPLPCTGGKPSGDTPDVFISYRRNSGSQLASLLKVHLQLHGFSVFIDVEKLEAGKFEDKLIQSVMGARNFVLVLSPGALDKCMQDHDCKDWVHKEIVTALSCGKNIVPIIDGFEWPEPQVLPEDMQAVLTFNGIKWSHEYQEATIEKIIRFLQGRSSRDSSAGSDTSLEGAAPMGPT
# [15] = target: Mitogen-activated protein kinase 7 (Homo sapiens) (UniProt Q13164); assay: Gal4-ERK5 driven luciferase induction – cell-based, HTS, primary screen (AID 1508626;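 active = luciferase signal above three times the same-plate solvent-only control wells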;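 also: luciferase driven by Gal4-ERK5 fusion binding five Gal4 sites before minimal TATA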); settings: HeLa Gal4-ERK5 transactivation, 18 h, at 5 µM, stronger effect = higher value
# Chain of Mitogen-activated protein kinase 7 (Homo sapiens) (Q13164 whole entry, looked up, the tested form may be a part): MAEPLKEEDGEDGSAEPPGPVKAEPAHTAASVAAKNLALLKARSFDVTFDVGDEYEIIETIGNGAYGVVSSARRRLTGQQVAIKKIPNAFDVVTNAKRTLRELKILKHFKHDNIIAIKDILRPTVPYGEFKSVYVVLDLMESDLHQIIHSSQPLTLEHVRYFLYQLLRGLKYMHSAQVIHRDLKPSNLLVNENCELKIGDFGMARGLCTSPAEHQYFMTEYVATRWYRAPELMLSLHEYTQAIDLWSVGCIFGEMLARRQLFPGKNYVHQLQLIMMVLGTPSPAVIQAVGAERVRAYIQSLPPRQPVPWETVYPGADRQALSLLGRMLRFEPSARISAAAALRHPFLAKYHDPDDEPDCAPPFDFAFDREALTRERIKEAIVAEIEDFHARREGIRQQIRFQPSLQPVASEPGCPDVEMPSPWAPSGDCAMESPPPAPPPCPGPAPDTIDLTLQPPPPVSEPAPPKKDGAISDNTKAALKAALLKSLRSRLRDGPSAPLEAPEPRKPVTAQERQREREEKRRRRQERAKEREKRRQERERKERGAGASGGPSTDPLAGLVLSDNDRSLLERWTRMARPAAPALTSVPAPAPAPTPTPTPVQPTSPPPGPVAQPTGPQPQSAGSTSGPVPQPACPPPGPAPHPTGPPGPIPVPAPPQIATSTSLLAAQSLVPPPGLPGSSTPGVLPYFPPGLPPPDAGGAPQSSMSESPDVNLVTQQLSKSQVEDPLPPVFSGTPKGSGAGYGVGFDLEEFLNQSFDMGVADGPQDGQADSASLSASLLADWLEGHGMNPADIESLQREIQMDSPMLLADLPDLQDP
# F380Y = assay: BK channel mutant inhibitors and activators – cell-based, U2OS BacMam, thallium flux, beta subunits, selectivity assay, profiling panel (AID 1259406); settings: U2OS BacMam BK variants, at 30 µM;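 also: initial slope of Thallos dye fluorescence rise after thallium is added; log ratio against the mean of 0.3% DMSO vehicle wells on the same plate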
# F380Y/beta1 = assay: as above; settings: U2OS BacMam BK variants, at 30 µM
# F380Y/beta2Delta = assay: as above; settings: U2OS BacMam BK variants, at 30 µM
# [16] = measured here: epithelial PC-3E GFP cell survival
# [17] = measured here: mesenchymal TEM4-18 mCherry cell survival
# [18] = stronger effect = lower value, cell number ratio, induced over uninduced
# [19] = measured here: relative caspase fold change +Dox/-Dox
# [20] = measured here: total cells with miR-34 induction, stronger effect = lower value
# [21] = measured here: total cells without miR-34 induction
# [22] = MELAS cybrid survival, CellTiter-Glo 48 h, stronger effect = higher value
# [23] = Rieske KO mouse fibroblast survival, CellTiter-Glo 72 h
smiles,measurement,setting,value
CN(C)CCOC(c1ccc(Cl)cc1)c1ccccn1 (stereo not drawn),nuclear beta-catenin stimulation,[1]; at 10 µM,0.9% (inactive)
same,nuclear beta-catenin stimulation,"[1]; stimulation, at 2 µM",0.3%
same,insulin secretion stimulation,[2],46.5% (active)
same,viability decrease,[3],8.6% (inactive)
same,tube area decrease,[4],1.1% (inactive)
same,GLP1 secretion stimulation,[5],6.8% (inactive)
same,inhibition of viability,[6],2.7% (inactive)
same,viability decrease (inhibition),[7],6% (inactive)
same,viability decrease (inhibition),[8],-7% (inactive)
same,inhibition,[9],8.32% (inactive)
same,mean signal,[10],244 (inactive)
same,red/green cell ratio (normalised),[11],1.11 (inactive)
same,normalised cell number,[11]; [16],1.14
same,normalised cell number,[11]; [17],1.26
same,fold change,[12]; [18],0.98 (inactive) and 0.859 (inactive) and 0.928 (inactive)
same,fold change,[12]; [19],1.31 and 1.4 and 2.86
same,cell count,[12]; [20],9280 and 8230 and 11400
same,cell count,[12]; [21],9460 and 9580 and 12300
same,z-score,[13]; [22],0.0234 (inactive)
same,z-score,[13]; [23],-1.05
same,remaining NAD,[14],10 nM (inactive)
same,luciferase signal,[15],88 AU (inactive)
same,log fold change Tl+ flux,F380Y,0.0898 (inactive)
same,log fold change Tl+ flux,F380Y/beta1,0.0451 (inactive)
same,log fold change Tl+ flux,F380Y/beta2Delta,0.0734 (inactive)
Cc1ccc(C)c(OCCCC(C)(C)C(=O)O)c1,nuclear beta-catenin stimulation,[1]; at 10 µM,1.3% (inactive)
same,nuclear beta-catenin stimulation,"[1]; stimulation, at 2 µM",1.2%
same,insulin secretion stimulation,[2],-1% (inactive)
same,viability decrease,[3],4.95% (inactive)
same,tube area decrease,[4],-9.2% (inactive)
same,GLP1 secretion stimulation,[5],2.4% (inactive)
same,inhibition of viability,[6],-1.9% (inactive)
same,viability decrease (inhibition),[7],20.7% (inactive)
same,viability decrease (inhibition),[8],0.75% (inactive)
same,inhibition,[9],-2.35% (inactive)
same,mean signal,[10],239 (inactive)
same,red/green cell ratio (normalised),[11],1.25 (inactive)
same,normalised cell number,[11]; [16],0.82
same,normalised cell number,[11]; [17],1.03
same,z-score,[13]; [22],-0.269 (inactive) and 0.233 (inactive) and 0.482 (inactive)
same,z-score,[13]; [23],0.636 and -0.228 and 0.576
same,remaining NAD,[14],10 nM (inactive)
same,luciferase signal,[15],128 AU (inactive)
same,log fold change Tl+ flux,F380Y,0.0531 (inactive)
same,log fold change Tl+ flux,F380Y/beta1,0.07 (inactive)
same,log fold change Tl+ flux,F380Y/beta2Delta,0.0499 (inactive)
Cc1cn([C@H]2C[C@H](N=[N+]=[N-])[C@@H](CO)O2)c(=O)[nH]c1=O,nuclear beta-catenin stimulation,[1]; at 10 µM,1.2% (inactive)
same,nuclear beta-catenin stimulation,"[1]; stimulation, at 2 µM",1.3%
same,insulin secretion stimulation,[2],-1.7% (inactive)
same,viability decrease,[3],4.9% (inactive)
same,tube area decrease,[4],18.1% (inactive)
same,GLP1 secretion stimulation,[5],-0.1% (inactive)
same,inhibition of viability,[6],2.4% (inactive)
same,viability decrease (inhibition),[7],-5.4% (inactive)
same,viability decrease (inhibition),[8],-4.95% (inactive)
same,inhibition,[9],13.6% (inactive)
same,mean signal,[10],236 (inactive)
same,red/green cell ratio (normalised),[11],1.03 (inactive)
same,normalised cell number,[11]; [16],1.06
same,normalised cell number,[11]; [17],1.09
same,z-score,[13]; [22],1.37 (inactive) and 1.42 (inactive)
same,z-score,[13]; [23],0.0413 and -0.28
same,remaining NAD,[14],10 nM (inactive)
same,luciferase signal,[15],44 AU (inactive)
same,log fold change Tl+ flux,F380Y,-0.00123 (inactive)
same,log fold change Tl+ flux,F380Y/beta1,0.0379 (inactive)
same,log fold change Tl+ flux,F380Y/beta2Delta,0.00186 (inactive)
OC(CCN1CCCC1)(c1ccccc1)C1CCCCC1 (stereo not drawn),nuclear beta-catenin stimulation,[1]; at 10 µM,4.7% (inactive)
same,nuclear beta-catenin stimulation,"[1]; stimulation, at 2 µM",4.9%
same,insulin secretion stimulation,[2],6.4% (inactive)
same,viability decrease,[3],-95.6% (inactive)
same,tube area decrease,[4],-12.4% (inactive)
same,GLP1 secretion stimulation,[5],3.4% (inactive)
same,inhibition of viability,[6],17.1% (inactive)
same,viability decrease (inhibition),[7],22.1% (inactive)
same,viability decrease (inhibition),[8],10.7% (inactive)
same,inhibition,[9],-21.9% (inactive)
same,mean signal,[10],232 (inactive)
same,red/green cell ratio (normalised),[11],1.05 (inactive)
same,normalised cell number,[11]; [16],0.98
same,normalised cell number,[11]; [17],1.03
same,fold change,[12]; [18],0.976 (inactive) and 0.849 (inactive) and 0.894 (inactive)
same,fold change,[12]; [19],1.12 and 3.13 and 3.87
same,cell count,[12]; [20],10200 and 8600 and 10900
same,cell count,[12]; [21],10400 and 10100 and 12200
same,z-score,[13]; [22],0.381 (inactive)
same,z-score,[13]; [23],0.369
same,remaining NAD,[14],10 nM (inactive)
same,luciferase signal,[15],44 AU (inactive)
same,log fold change Tl+ flux,F380Y,0.0696 (inactive)
same,log fold change Tl+ flux,F380Y/beta1,0.0373 (inactive)
same,log fold change Tl+ flux,F380Y/beta2Delta,0.106 (active)
NC(=O)c1cnccn1,nuclear beta-catenin stimulation,[1]; at 10 µM,-0.1% (inactive)
same,nuclear beta-catenin stimulation,"[1]; stimulation, at 2 µM",-0.7%
same,insulin secretion stimulation,[2],-1.9% (inactive)
same,viability decrease,[3],0.65% (inactive)
same,tube area decrease,[4],14.5% (inactive)
same,GLP1 secretion stimulation,[5],3.1% (inactive)
same,inhibition of viability,[6],-20.7% (inactive)
same,viability decrease (inhibition),[7],-1.8% (inactive)
same,viability decrease (inhibition),[8],-1.9% (inactive)
same,inhibition,[9],-8.25% (inactive)
same,mean signal,[10],263 (inactive)
same,red/green cell ratio (normalised),[11],1.13 (inactive)
same,normalised cell number,[11]; [16],0.91
same,normalised cell number,[11]; [17],1.03
same,z-score,[13]; [22],-0.184 (inactive) and 0.644 (inactive)
same,z-score,[13]; [23],-1 and -0.0443
same,remaining NAD,[14],10 nM (inactive)
same,luciferase signal,[15],48 AU (inactive)
same,log fold change Tl+ flux,F380Y,-0.0194 (inactive)
same,log fold change Tl+ flux,F380Y/beta1,0.0317 (inactive)
same,log fold change Tl+ flux,F380Y/beta2Delta,-0.0799 (active)
N[C@@H](C(=O)N[C@@H]1C(=O)N2C(C(=O)O)=C(Cl)CS[C@H]12)c1ccccc1,nuclear beta-catenin stimulation,[1]; at 10 µM,0.3% (inactive)
same,nuclear beta-catenin stimulation,"[1]; stimulation, at 2 µM",1.1%
same,insulin secretion stimulation,[2],1.9% (inactive)
same,viability decrease,[3],12.5% (inactive)
same,tube area decrease,[4],-21% (inactive)
same,GLP1 secretion stimulation,[5],-1.7% (inactive)
same,inhibition of viability,[6],-1.63% (inactive)
same,viability decrease (inhibition),[7],26.8% (inactive)
same,viability decrease (inhibition),[8],-20.5% (inactive)
same,inhibition,[9],-9.98% (inactive)
same,mean signal,[10],277 (inactive)
same,red/green cell ratio (normalised),[11],1.23 (inactive)
same,normalised cell number,[11]; [16],0.9
same,normalised cell number,[11]; [17],1.1
same,fold change,[12]; [18],0.883 (inactive) and 0.884 (inactive)
same,fold change,[12]; [19],1.88 and 4.52
same,cell count,[12]; [20],8220 and 11700
same,cell count,[12]; [21],9320 and 13200
same,z-score,[13]; [22],0.0553 (inactive)
same,z-score,[13]; [23],-0.142
same,remaining NAD,[14],10 nM (inactive)
same,luciferase signal,[15],32 AU (inactive)
same,log fold change Tl+ flux,F380Y,-0.0277 (inactive)
same,log fold change Tl+ flux,F380Y/beta1,-0.0714 (inactive)
same,log fold change Tl+ flux,F380Y/beta2Delta,-0.0661 (inactive)
COc1ccc(OC)c(C(O)CNC(=O)CN)c1 (stereo not drawn),nuclear beta-catenin stimulation,[1]; at 10 µM,3.8% (inactive)
same,nuclear beta-catenin stimulation,"[1]; stimulation, at 2 µM",4.9%
same,insulin secretion stimulation,[2],2.7% (inactive)
same,viability decrease,[3],17.9% (inactive)
same,tube area decrease,[4],-15.2% (inactive)
same,GLP1 secretion stimulation,[5],0.7% (inactive)
same,inhibition of viability,[6],-0.9% (inactive)
same,viability decrease (inhibition),[7],-26.4% (inactive)
same,viability decrease (inhibition),[8],0.7% (inactive)
same,inhibition,[9],-19.4% (inactive)
same,mean signal,[10],239 (inactive)
same,red/green cell ratio (normalised),[11],1.18 (inactive)
same,normalised cell number,[11]; [16],1.01
same,normalised cell number,[11]; [17],1.2
same,fold change,[12]; [18],0.924 (inactive) and 0.912 (inactive) and 0.855 (inactive)
same,fold change,[12]; [19],2.18 and 0.75 and 3.91
same,cell count,[12]; [20],9350 and 8590 and 11100
same,cell count,[12]; [21],10100 and 9420 and 12900
same,z-score,[13]; [22],0.0363 (inactive)
same,z-score,[13]; [23],-0.177
same,remaining NAD,[14],10 nM (inactive)
same,luciferase signal,[15],124 AU (inactive)
same,log fold change Tl+ flux,F380Y,-0.028 (inactive)
same,log fold change Tl+ flux,F380Y/beta1,0.0228 (inactive)
same,log fold change Tl+ flux,F380Y/beta2Delta,-0.0267 (inactive)
